This is an account of results in PubChem BioAssay (EPA / NIEHS).

In test [1] the target is Paired box protein Pax-6 (Homo sapiens) (UniProt P26367). The experiment in a line: ATG_Pax6_CIS: Attagene CIS-FACTORIAL HepG2 Assay for human Paired Box 6 (PAX6) (AID 2282956). The conditions noted are these: HepG2 CIS-FACTORIAL PAX6 reporter transcription, RNA readout; actives raise or lower the signal. An outline of the steps:
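Multiplexed cis-reporter HepG2 system; 24 h treatment; reporter mRNA read by RT-PCR/CE fluorescence; bidirectional fit vs DMSO.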

The nature of test [2]: ATG_PXRE_CIS: Attagene CIS-FACTORIAL HepG2 Assay for human Pregnane X Receptor Element (PXRE) (AID 2282957). Particulars: HepG2 Attagene CIS-FACTORIAL PXRE reporter, mRNA; actives raise or lower the signal. In short, it runs like this:
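Cells: HepG2, transiently transfected reporter units under cis promoter control. Exposure: 24 h. Detection: reporter mRNA via RT-PCR/CE fluorescence; bidirectional fitting, DMSO-referenced.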

A short description of test [3]: ATG_RORE_CIS: Attagene CIS-FACTORIAL HepG2 Assay for human RAR-related Orphan Receptor Element (RORE) (AID 2282959). Particulars: HepG2 Attagene cis-factorial RORE reporter, mRNA; actives raise or lower the signal. An outline of the steps: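 RORE reporter transcripts reflecting endogenous factor activity were read after 24 h compound exposure of transfected HepG2 cells, using reverse transcription, PCR, fluorescent labelling and capillary electrophoresis sizing. Gain or loss fitted against DMSO.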

Test [4] has as its target Transcription factor Sp1 (Homo sapiens) (UniProt P08047). Description: ATG_Sp1_CIS: Attagene CIS-FACTORIAL HepG2 Assay for human Specificity Protein 1 (Sp1) (AID 2282961). Particulars: HepG2 Sp1 cis-reporter transcription, actives raise or lower the signal. An outline of the steps:
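Read-out is reporter transcript level, measured by RT-PCR and fluorescent capillary electrophoresis after 24 h chemical treatment. System: transiently transfected HepG2 cells reporting endogenous transcription factor activity; gain or loss fitted against DMSO baseline.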

Test [5] in a line: ATG_SREBP_CIS: Attagene CIS-FACTORIAL HepG2 Assay for human Sterol Regulatory Element Binding (SREBP) (AID 2282962). The conditions noted are these: HepG2 Attagene cis-factorial SREBP reporter, mRNA; actives raise or lower the signal. In short, it runs like this:
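mRNA induction of transfected cis-promoter reporters in HepG2 cells, 24 h post-dose. Detection: RT-PCR with 6-FAM-labelled products, HpaI digest, capillary electrophoresis. DMSO served as negative control and baseline.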

In test [6] the target is Signal transducer and activator of transcription 3 (Homo sapiens) (UniProt P40763). The experiment in a line: ATG_STAT3_CIS: Attagene CIS-FACTORIAL HepG2 Assay for human Signal Transducer and Activator of Transcription 3 (STAT3) (AID 2282963). The conditions noted are these: HepG2, Attagene cis-factorial STAT3 reporter transcription; actives raise or lower the signal. In short, it runs like this: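 HepG2 cells transiently transfected with cis-element-driven multiple reporter transcription units; after 24 h chemical exposure, reporter mRNA measured by RT-PCR, 6-FAM primer-extension labelling, HpaI digestion and capillary electrophoresis. Bidirectional fitting versus DMSO baseline.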

Test [7] is described as follows: ATG_TA_CIS: Attagene CIS-FACTORIAL HepG2 Assay for human TA Basal Promoter (AID 2282964). The conditions noted are these: HepG2 Attagene CIS-factorial TA basal promoter reporter; actives raise or lower the signal. In short, it runs like this: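 HepG2 cells transiently transfected with multiplexed cis-promoter reporter units, dosed 24 h. Reporter mRNA measured by RT-PCR, 6-FAM labelling, HpaI digestion and capillary electrophoresis; bidirectional fit versus DMSO baseline, serving as background control.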

A short description of test [8]: ATG_TCF_b_cat_CIS: Attagene CIS-FACTORIAL HepG2 Assay for human T-Cell-Factor with beta-catenin (TCF/b-cat) (AID 2282965). The conditions noted are these: HepG2 TCF/beta-catenin cis-reporter transcription, actives raise or lower the signal. In short, it runs like this: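 Using capillary electrophoresis as the read-out, labelled reporter cDNA fragments from transiently transfected HepG2 were sized and quantified. Exposure lasted 24 hours; activity in either direction was referenced to DMSO.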

A short description of test [9]: ATG_TAL_CIS: Attagene CIS-FACTORIAL HepG2 Assay for human TAL Basal Promoter (AID 2282966).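 Further: background control endpoint measuring basal TAL promoter reporter mRNA not a specific factor.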 Particulars: HepG2 Attagene cis-factorial TAL promoter reporter; actives raise or lower the signal. In short, it runs like this:
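RT-PCR plus capillary electrophoresis quantifies reporter mRNA induction in transiently transfected HepG2 cells after 24 h chemical treatment. DMSO serves as negative control and baseline for bidirectional fitting.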

Test [10] is described as follows: ATG_TGFb_CIS: Attagene CIS-FACTORIAL HepG2 Assay for human Transforming Growth Factor (TGF) (AID 2282967). Particulars: HepG2 Attagene CIS TGFb reporter, mRNA transcription; actives raise or lower the signal. In short, it runs like this: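 HepG2 cells transiently transfected with cis-promoter-driven multiplexed reporter units; 24 h compound exposure. Reporter mRNA measured by RT-PCR, 6-FAM labeling, HpaI digestion and capillary electrophoresis; bidirectional fit versus DMSO baseline.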

A short description of test [11]: ATG_VDRE_CIS: Attagene CIS-FACTORIAL HepG2 Assay for human Vitamin D Receptor Element (VDRE) (AID 2282968). The conditions noted are these: HepG2 VDRE cis-reporter transcription, actives raise or lower the signal. An outline of the steps: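 HepG2 cells transiently transfected with cis-element reporter units, dosed 24 h; reporter mRNA measured by RT-PCR, 6-FAM labeling, HpaI digestion and capillary electrophoresis. Activity fitted bidirectionally against DMSO baseline.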

Test [12] has as its target X-box-binding protein 1 (Homo sapiens) (UniProt P17861). The experiment in a line: ATG_Xbp1_CIS: Attagene CIS-FACTORIAL HepG2 Assay for human X-box Binding Protein 1 (XBP1) (AID 2282972). Particulars: HepG2 XBP1 cis-element reporter, Attagene multiplex; actives raise or lower the signal. In short, it runs like this: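 Fluorescence-labelled cDNA fragments from reporter transcripts, separated by capillary electrophoresis, give the signal. Source: HepG2 cells transfected with promoter-driven reporter units, harvested 24 h post-dose. DMSO served as reference for bidirectional curve fitting.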

Test [13] is described as follows: ATG_M_19_TRANS: Attagene TRANS-FACTORIAL HepG2 Assay for M19 Transcription Factor (Internal Marker) (AID 2282974; active means hit-call score of the fitted dose curve at least 0.9, where 1 is the maximum). The conditions noted are these: HepG2 Attagene TRANS-FACTORIAL M19 internal marker reporter. An outline of the steps:
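Background-control readout: after 24 h chemical exposure of transfected HepG2 carrying GAL4-driven reporter units, RNA was reverse-transcribed, amplified, fluorescently labeled and sized by capillary electrophoresis; gain-of-signal fit against DMSO.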

A short description of test [14]: ATG_GAL4_TRANS: Attagene TRANS-FACTORIAL HepG2 Assay for GAL4 (Internal Marker) (AID 2282976; active means hit-call score of the fitted dose curve at least 0.9, where 1 is the maximum). The conditions noted are these: HepG2 Attagene TRANS GAL4 internal marker reporter. In short, it runs like this: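 In transfected human HepG2 liver cells dosed 24 h, GAL4 reporter mRNA serves as a baseline marker. Detection by RT-PCR with fluorescent capillary electrophoresis, activity fitted upward relative to DMSO.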

Test [15] addresses Estrogen receptor (Homo sapiens) (UniProt P03372). The experiment in a line: ATG_ERa_TRANS: Attagene TRANS-FACTORIAL HepG2 Assay for human Estrogen Receptor alpha (ERa) (AID 2282970; active means hit-call score of the fitted dose curve at least 0.9, where 1 is the maximum). The conditions noted are these: HepG2 Attagene TRANS ERa GAL4 reporter, mRNA. An outline of the steps:
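Cells: HepG2, transiently transfected. Construct: GAL4-UAS reporter units regulated by exogenous NR-Gal4 chimeras. Time: 24 h. Detection: reporter mRNA by RT-PCR, capillary electrophoresis, fluorescence. Baseline: DMSO, upward fitting.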

Test [16] can be described thus: ATG_PPRE_CIS: Attagene CIS-FACTORIAL HepG2 Assay for human Peroxisome Proliferator-activated Response Element (PPRE) (AID 2282958). Particulars: HepG2 PPRE cis-element reporter, Attagene transcription factor profiling; actives raise or lower the signal. An outline of the steps:
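Endogenous PPRE-driven transcription is measured in HepG2 cells carrying transfected multi-reporter constructs. Reporter transcripts are quantified by RT-PCR, HpaI digestion and capillary electrophoresis 24 h after dosing. DMSO baseline, bidirectional fit.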

The nature of test [17]: ATG_Sox_CIS: Attagene CIS-FACTORIAL HepG2 Assay for human SRY-box transcription factor (SOX) (AID 2282960). The conditions noted are these: HepG2 Attagene cis-factorial SOX reporter, mRNA; actives raise or lower the signal. An outline of the steps: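 Reporter transcripts, measured by RT-PCR and capillary electrophoresis of labelled fragments, report endogenous SOX transcription factor activity. Transiently transfected human HepG2 cells receive chemical for 24 h; changes in either direction are fitted relative to DMSO.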

Test [18] deals with Steroid hormone receptor ERR1 (Homo sapiens) (UniProt P11474). Description: ATG_ERRa_TRANS: Attagene TRANS-FACTORIAL HepG2 Assay for human Estrogen-Related Receptor alpha (ERRa) (AID 2282971; active means hit-call score of the fitted dose curve at least 0.9, where 1 is the maximum). The conditions noted are these: HepG2 Attagene TRANS reporter, ERRa transactivation. In short, it runs like this: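 Reporter transcripts from ERRa-Gal4 chimera activity measured in transiently transfected human HepG2 cells 24 hours after dosing, using RT-PCR with 6-FAM primer extension, HpaI digestion and capillary electrophoresis; DMSO is baseline.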

SMILES strings stand for the structures. Records with an inconclusive call do not appear. Activity calls are given as the source filed them. How the source made its calls, unless noted: active means hit-call score of the fitted dose curve at least 0.9, where 1 is the maximum; inactive means score below 0.9.

Estrogen receptor (Homo sapiens), sequence (P03372 whole entry, looked up, the tested form may be a part): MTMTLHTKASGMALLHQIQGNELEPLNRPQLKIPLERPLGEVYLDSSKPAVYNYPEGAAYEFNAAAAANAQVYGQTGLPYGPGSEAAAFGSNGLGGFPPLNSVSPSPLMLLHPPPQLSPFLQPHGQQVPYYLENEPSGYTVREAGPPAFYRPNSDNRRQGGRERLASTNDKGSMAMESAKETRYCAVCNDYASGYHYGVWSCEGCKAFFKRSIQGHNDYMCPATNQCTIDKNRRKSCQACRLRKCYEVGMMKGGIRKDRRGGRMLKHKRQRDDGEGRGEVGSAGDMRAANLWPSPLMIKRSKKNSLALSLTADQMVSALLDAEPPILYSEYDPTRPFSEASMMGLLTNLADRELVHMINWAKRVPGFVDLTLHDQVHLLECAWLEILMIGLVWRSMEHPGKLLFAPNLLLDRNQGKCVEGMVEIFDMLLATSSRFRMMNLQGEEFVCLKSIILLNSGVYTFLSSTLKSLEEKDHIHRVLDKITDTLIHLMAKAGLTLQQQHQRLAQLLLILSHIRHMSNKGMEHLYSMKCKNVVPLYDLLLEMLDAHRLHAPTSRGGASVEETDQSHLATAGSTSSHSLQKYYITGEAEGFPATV
Signal transducer and activator of transcription 3 (Homo sapiens), sequence (P40763 whole entry, looked up): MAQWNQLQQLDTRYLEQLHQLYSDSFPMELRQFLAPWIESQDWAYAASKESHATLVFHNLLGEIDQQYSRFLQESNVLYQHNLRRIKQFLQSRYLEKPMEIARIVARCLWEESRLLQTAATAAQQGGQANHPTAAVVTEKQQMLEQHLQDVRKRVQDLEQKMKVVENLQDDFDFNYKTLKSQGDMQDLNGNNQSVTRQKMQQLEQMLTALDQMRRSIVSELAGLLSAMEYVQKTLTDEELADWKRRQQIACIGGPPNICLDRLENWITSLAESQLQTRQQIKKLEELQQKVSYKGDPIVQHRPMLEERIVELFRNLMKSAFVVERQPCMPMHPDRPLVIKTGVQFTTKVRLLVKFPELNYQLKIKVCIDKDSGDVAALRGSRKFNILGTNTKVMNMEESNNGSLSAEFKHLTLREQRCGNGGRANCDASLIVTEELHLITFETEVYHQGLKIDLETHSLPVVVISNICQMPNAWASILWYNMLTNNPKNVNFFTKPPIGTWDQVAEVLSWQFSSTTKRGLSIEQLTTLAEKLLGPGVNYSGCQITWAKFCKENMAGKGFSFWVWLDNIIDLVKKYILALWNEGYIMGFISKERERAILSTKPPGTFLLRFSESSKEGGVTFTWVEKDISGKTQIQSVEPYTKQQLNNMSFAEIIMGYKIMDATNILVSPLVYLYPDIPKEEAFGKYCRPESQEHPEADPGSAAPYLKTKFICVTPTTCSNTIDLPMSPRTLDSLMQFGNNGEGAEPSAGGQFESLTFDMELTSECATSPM
Transcription factor Sp1 (Homo sapiens), sequence (P08047 whole entry, looked up): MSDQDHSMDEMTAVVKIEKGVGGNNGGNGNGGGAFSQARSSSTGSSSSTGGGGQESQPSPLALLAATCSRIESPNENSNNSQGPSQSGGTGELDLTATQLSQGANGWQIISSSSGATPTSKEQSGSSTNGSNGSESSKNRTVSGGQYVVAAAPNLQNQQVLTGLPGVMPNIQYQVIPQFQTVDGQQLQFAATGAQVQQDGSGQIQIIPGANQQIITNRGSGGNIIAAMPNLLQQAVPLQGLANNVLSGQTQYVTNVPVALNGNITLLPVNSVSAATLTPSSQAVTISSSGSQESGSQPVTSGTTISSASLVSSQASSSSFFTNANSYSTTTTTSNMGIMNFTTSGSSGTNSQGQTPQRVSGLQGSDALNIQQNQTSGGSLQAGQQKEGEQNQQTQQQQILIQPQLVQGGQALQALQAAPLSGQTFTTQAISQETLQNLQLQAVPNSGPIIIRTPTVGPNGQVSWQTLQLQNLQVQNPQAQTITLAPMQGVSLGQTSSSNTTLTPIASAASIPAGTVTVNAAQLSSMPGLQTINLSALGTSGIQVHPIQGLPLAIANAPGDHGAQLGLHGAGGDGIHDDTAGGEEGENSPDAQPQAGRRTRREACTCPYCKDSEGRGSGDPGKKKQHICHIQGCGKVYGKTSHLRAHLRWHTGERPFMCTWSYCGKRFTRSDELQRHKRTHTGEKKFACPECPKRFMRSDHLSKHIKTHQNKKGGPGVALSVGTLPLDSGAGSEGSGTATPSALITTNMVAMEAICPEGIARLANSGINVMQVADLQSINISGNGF
Paired box protein Pax-6 (Homo sapiens), sequence (P26367 whole entry, looked up): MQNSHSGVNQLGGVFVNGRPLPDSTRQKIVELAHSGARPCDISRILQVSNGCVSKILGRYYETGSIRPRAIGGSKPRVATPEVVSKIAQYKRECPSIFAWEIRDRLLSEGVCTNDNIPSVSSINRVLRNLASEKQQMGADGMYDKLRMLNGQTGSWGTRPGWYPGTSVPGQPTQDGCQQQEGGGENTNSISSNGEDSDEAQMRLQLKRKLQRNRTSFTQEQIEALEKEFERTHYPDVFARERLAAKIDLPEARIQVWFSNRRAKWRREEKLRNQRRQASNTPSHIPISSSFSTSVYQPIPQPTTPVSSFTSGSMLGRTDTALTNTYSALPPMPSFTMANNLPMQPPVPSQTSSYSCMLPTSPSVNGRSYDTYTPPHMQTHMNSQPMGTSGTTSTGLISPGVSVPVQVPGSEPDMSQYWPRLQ
X-box-binding protein 1 (Homo sapiens), sequence (P17861 whole entry, looked up, the tested form may be a part): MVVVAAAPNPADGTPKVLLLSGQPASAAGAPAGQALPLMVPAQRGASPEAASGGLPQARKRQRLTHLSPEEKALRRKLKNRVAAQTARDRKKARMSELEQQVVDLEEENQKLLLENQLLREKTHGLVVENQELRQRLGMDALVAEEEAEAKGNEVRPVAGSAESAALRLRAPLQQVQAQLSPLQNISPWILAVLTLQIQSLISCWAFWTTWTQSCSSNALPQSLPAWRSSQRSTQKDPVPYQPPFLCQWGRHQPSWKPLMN
Steroid hormone receptor ERR1 (Homo sapiens), sequence (P11474 whole entry, looked up, the tested form may be a part): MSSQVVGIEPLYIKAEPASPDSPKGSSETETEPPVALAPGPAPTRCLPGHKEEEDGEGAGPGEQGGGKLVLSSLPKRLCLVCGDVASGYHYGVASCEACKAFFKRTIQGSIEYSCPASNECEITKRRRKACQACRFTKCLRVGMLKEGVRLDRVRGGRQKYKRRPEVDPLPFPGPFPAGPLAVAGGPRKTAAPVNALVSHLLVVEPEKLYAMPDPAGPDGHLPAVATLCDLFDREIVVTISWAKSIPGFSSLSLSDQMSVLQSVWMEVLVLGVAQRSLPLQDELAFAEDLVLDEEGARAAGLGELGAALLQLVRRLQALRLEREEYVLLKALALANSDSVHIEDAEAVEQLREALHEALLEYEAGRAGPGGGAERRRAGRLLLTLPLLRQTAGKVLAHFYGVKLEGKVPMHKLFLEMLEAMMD

In the case of `CCCCCC(=O)OCC`, the result in test [1], in test [2], in test [3], in [4], in test [5] and in test [6] was inactive. Besides, the compound was classed as inactive in [7], in [8], in test [9], in test [10], in [11] and in test [12]. Also, the compound was called inactive in [13] and in [14].

`N#Cc1ccc(C(c2ccc(C#N)cc2)n2cncn2)cc1`: the result in test [2], in test [4], in test [5], in test [6], in [7] and in [8] was inactive. For the same compound, the compound was classed as inactive in test [9], in [10], in test [11], in test [15], in test [12] and in test [13].

With `[Cl][Eu]([Cl])[Cl]`, the compound was called inactive in [1], in [2], in test [4], in [5], in [6] and in test [8]. Further, the result in [9], in test [10], in [11] and in test [12] was inactive. The AC50 in [15] was 36.6 µM (active).

`c1ccc(-c2nc3ccccc3[nH]2)cc1`: in [2], the AC50 is 27.4 µM (active). The compound was called inactive in [16], in test [17], in [4], in [5], in test [6] and in [7]. Moreover, the outcome in test [8], in test [9], in test [11], in test [15] and in test [14] was inactive.

Regarding `C=CCCCCCCCCO`, the AC50 in [2] is 51.6 µM (active). Besides, the compound was classed as inactive in [16], in [3], in test [4], in [5], in [7] and in test [8]. In addition, the call in test [9], in test [10], in test [15], in [12] and in test [14] was inactive.

Turning to `CCc1cccc(C)c1N`, the call in test [1], in test [3], in [17], in test [4], in test [5] and in test [6] was inactive. The outcome in test [7], in [8], in [9], in [11], in [15] and in test [18] was inactive. Moreover, the result in [12], in [13] and in test [14] was inactive. In test [2], the AC50 is 47.7 µM (active).

Turning to `CCCCC(CC)COS(=O)(=O)O` (stereo not given), the result in test [1], in [17], in test [4], in [5], in test [6] and in test [7] was inactive. For the same compound, the outcome in test [8], in test [9], in test [10], in [11], in [15] and in [18] was inactive. In addition, the result in [12], in [13] and in test [14] was inactive. Further, in test [2], the AC50 is 62.9 µM (active).

`CC1CCC(C(C)(C)S)C(=O)C1` (stereo not given): the call in test [1], in test [17], in [4], in test [5], in test [6] and in test [7] was inactive. Also, the compound was classed as inactive in test [8], in test [9], in test [10], in test [11], in [15] and in [12]. The result in [13] and in [14] was inactive. The AC50 in test [2] was 2.13 µM (active).

For `CO[Si](CCCS)(OC)OC`, the compound was classed as inactive in test [1], in test [2], in test [3], in [17], in test [4] and in test [5]. Moreover, the compound was called inactive in test [6], in [7], in [8], in test [9], in test [15] and in test [12]. Also, the call in [13] and in [14] was inactive.

As to `Cc1cc(=O)[nH]c(=O)[nH]1`, the outcome in test [1], in [3], in [4], in test [5], in [6] and in [7] was inactive. In addition, the outcome in test [8], in [9], in [10], in [11], in [12] and in test [14] was inactive. For the same compound, in test [2], the AC50 is 24.8 µM (active).
